Hit rate of the full screen: of about 220,000 compounds, about 880 (0.4%) were called active. The list comes from a sample in which actives are over-represented; it also holds similar structures and randomly drawn compounds. Unmarked numbers belong to inactive results.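 How the source made its calls: active means cell killing above 50% in the first pass at 4 µM, then a duplicate retest at 5 µM averaging 50% or more; inactive means the rest.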

A short description of this experiment: compounds killing PPC-1 cancer cells with TRAIL present, primary screen, TRAIL potentiator project, ATPLite luminescence, uHTS (AID 1443).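 Further: plate controls were cells with TRAIL plus DMSO for no effect and medium-only wells lacking cells for full effect.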 The conditions noted are these: PPC-1 cells + TRAIL, ATPLite viability luminescence, stronger effect = higher value; at 4 µM unless noted.
For the compound `CCOc1ccc(CN2CCN(Cc3ccon3)CC2CCO)cc1` (stereo unspecified), the cell killing (% activity) is 8.1%.

For the compound `Cc1cc(C)nc(NC(=O)/C=C/c2ccc(Cl)cc2)n1`, the cell killing (% activity) is -2.4%.

For the compound `O=C(Oc1ccc(-c2nc(-c3ccccn3)no2)cc1)c1ccccc1`, the cell killing (% activity) was 54.2% [at 5 µM] (active).

In the case of `Oc1ccc(-c2[nH]ncc2-c2nc3ccccc3s2)c(O)c1`, the cell killing (% activity) was 14.3%.

With `Cc1noc(/C=C/c2ccco2)c1S(=O)(=O)N1CCC(C(=O)Nc2ccc(Cl)cn2)CC1`, the cell killing (% activity) is 24.3%.

Take `O=C(O)COCC(=O)NCc1csc2ccc(Cl)cc12`: the cell killing (% activity) is 6.2%.

For `CC(CNC(=O)c1ccc(N)cc1)NC(=O)c1ccc(N)cc1` (stereo unspecified), the cell killing (% activity) was 15.7%.

For the compound `Cc1ccsc1/C=N/Nc1ccc(Cl)nn1`, the cell killing (% activity) is -6.9%.

Turning to `COc1cccc(/C=C/c2ccc3ccccc3n2)c1OC(C)=O`, the cell killing (% activity) is 70.3% [at 5 µM] (active).

For the compound `CCOC(=O)c1c(C)[nH]c2c1-c1ccccc1C(=O)C2=O`, the cell killing (% activity) was 96.5% [at 5 µM] (active).

Regarding `Cc1c(C(=O)c2cccc([N+](=O)[O-])c2)c2ccccn2c1CCC#N`, the cell killing (% activity) was 33.6%.

For the compound `COc1cc(OC)c2ccc(=O)oc2c1C(CCN1CCN(c2ccccc2)CC1)c1ccc2c(c1)OCO2` (stereo unspecified), the cell killing (% activity) is -2.2%.

Take `COc1ccc(-c2csc(Nc3ccccn3)n2)cc1`: the cell killing (% activity) was 26.9%.

For `Fc1ccccc1Cn1cnc(NC(=S)NCCc2ccccc2)n1`, the cell killing (% activity) was 23.7%.

For `CC1CC(=S)Nc2ccccc2N1Cc1ccccc1` (stereo unspecified), the cell killing (% activity) is 16%.

As to `Cc1cc(-n2cnc(-c3cn(C)nc3C)n2)no1`, the cell killing (% activity) is -10.4%.

For `Cc1nonc1C(=O)N/N=C/c1ccc(O)cc1`, the cell killing (% activity) was -5.1%.

As for `CCc1ccccc1NC(=O)CSc1nnc(-c2ccncc2)o1`, the cell killing (% activity) is -4.8%.

For the compound `CN(Cc1ccccc1)Cc1ccccc1F`, the cell killing (% activity) is 10.6%.

As to `Cc1ccc(-c2cn3cc(C)ccc3n2)cc1`, the cell killing (% activity) was 86.4% [at 5 µM] (active).

For the compound `CCOC(=O)c1sc(NC(=O)CSc2nc3c(c(=O)n2-c2ccccc2)SCC3)c(C(=O)OCC)c1C`, the cell killing (% activity) was 5.5%.

On to `NCCCC[C@@H]1NC(=O)[C@H](CCC(=O)O)NC(=O)c2cc([N+](=O)[O-])cc(I)c2NCC[C@@H](C(N)=O)NC1=O`, for which the cell killing (% activity) is -6.5%.

Regarding `CC[C@@H](C)[C@@H](C(=O)N1CCN(C(=O)OC(C)(C)C)CC1)n1cc(CCC(=O)O)nn1`, the cell killing (% activity) was 19%.

`O=S(=O)(NCC1CCCO1)c1cnc(Cl)c(Cl)c1` (stereo unspecified): the cell killing (% activity) was -24.2%.

In the case of `O=C(O)/C=C/c1cn(-c2ccccc2)nc1-c1cccs1`, the cell killing (% activity) was 15.1%.

For the compound `COc1ccc(-c2nc(SCC(=O)N3CCOCC3)n[nH]2)cc1`, the cell killing (% activity) is 4.4%.

For the compound `COc1ccc(C(=O)Nc2nncs2)c(OC)c1`, the cell killing (% activity) is 21.1%.

On to `COc1ccccc1NC(=O)CCSc1nnc(-c2ccc(O)cc2)o1`, for which the cell killing (% activity) was -2.2%.

With `Cc1cc(NC(=O)CN2CCCC(C)C2)n(-c2nc3ccccc3s2)n1` (stereo unspecified), the cell killing (% activity) is -3.9%.

Take `O=C(OCC1O[C@@H](OC(=O)c2cc(O)c(O)c(O)c2)[C@@H](OC(=O)c2cc(O)c(O)c(O)c2)[C@@H](OC(=O)c2cc(O)c(O)c(O)c2)[C@@H]1OC(=O)c1cc(O)c(O)c(O)c1)c1cc(O)c(O)c(O)c1` (stereo partly specified): the cell killing (% activity) is -9.9%.

For the compound `Cn1c(=NC(=O)CSCC(=O)N2CCCCC2)sc2ccccc21`, the cell killing (% activity) was 21.3%.

As for `O=C(NCc1ccccn1)c1cc(-c2ccccc2Cl)on1`, the cell killing (% activity) was 24.5%.

Turning to `O=C(NNC(=O)c1ccc(Cl)cc1Cl)c1cccs1`, the cell killing (% activity) was 35.4%.

Regarding `Cc1ccc(C)n1NC(=O)c1ccc([N+](=O)[O-])cc1`, the cell killing (% activity) was 11.3%.

Regarding `O=C(/C=C\c1cn(-c2ccccc2)nc1-c1cccs1)N1CCOCC1`, the cell killing (% activity) is 5.8%.

As for `COCc1nnc(NC(=O)c2ccc3c(c2)OCO3)s1`, the cell killing (% activity) is 21.9%.

On to `COc1cc(SC)ccc1C(=O)Nc1nc(C)cs1`, for which the cell killing (% activity) is 96% [at 5 µM] (active).

Consider `Nc1nc(NCC2CCCO2)nc(Nc2ccccc2F)c1[N+](=O)[O-]` (stereo unspecified), for which the cell killing (% activity) was 2.1%.

Regarding `COc1ccc(/C(C)=N/N2CCOCC2)c(O)c1`, the cell killing (% activity) was -10.1%.

Regarding `O=C(Nc1nc2ccccc2s1)c1ccc2c(c1)OCO2`, the cell killing (% activity) was 61.1% (active).

Turning to `COc1cc(/C=N/NC(=O)c2ccccc2)ccc1OS(=O)(=O)c1ccccc1`, the cell killing (% activity) is 21.5%.

As for `CC(NC(=O)CCC(=O)N1CCN(S(=O)(=O)c2ccc(Cl)cc2)CC1)c1ccccc1` (stereo unspecified), the cell killing (% activity) was 16.9%.

For the compound `Clc1cccc(-c2nc(NCC3CCCO3)c3ccccc3n2)c1` (stereo unspecified), the cell killing (% activity) is -5.4%.

Regarding `Cc1ccc(NS(=O)(=O)c2ccc(N/N=C/c3ccccc3OCC(=O)O)c([N+](=O)[O-])c2)c(C)c1`, the cell killing (% activity) was -2.4%.

As for `COC(C(=O)Nc1ccc(S(=O)(=O)Nc2ccc(C)c(C)c2)cc1)c1ccccc1` (stereo unspecified), the cell killing (% activity) was 19.1%.

In the case of `Cc1nc2cc(NC(=O)NC3CC3)ccc2n1C`, the cell killing (% activity) is 14.9%.

`COC(=O)c1ccc(COc2cc([N+](=O)[O-])cc3cccnc23)cc1`: the cell killing (% activity) was -4.2%.

As for `O=C(Nc1ccc(S(=O)(=O)Nc2nccs2)cc1)c1cccc(S(=O)(=O)N2CCOCC2)c1`, the cell killing (% activity) was 10.1%.

For `COc1ccc(CNC(=O)C(Cc2ccccc2)n2cccc2)cc1` (stereo unspecified), the cell killing (% activity) is -1.5%.

Turning to `CC(C)CNC(=S)Nc1ccc(F)cc1`, the cell killing (% activity) is 31.5%.

In the case of `O=c1oc2ccccc2cc1-c1cn(-c2ccccc2)c(=S)[nH]1`, the cell killing (% activity) is 57.2% (active).

In the case of `Nn1c(SCC(=O)NC2CCCC2)nnc1-c1ccccc1F`, the cell killing (% activity) is 2.5%.

In the case of `COc1cccc(CC(=O)Nc2ccc(-c3csc(C)n3)cc2)c1`, the cell killing (% activity) was 2.3%.

Turning to `O=C(c1cn(-c2ccccc2)nc1-c1cc2ccccc2oc1=O)N1CCOCC1`, the cell killing (% activity) is 28.2%.

As for `COc1cccc(/C=N/NC(=O)c2[nH]nc3c2CCc2ccccc2-3)c1O`, the cell killing (% activity) is 57.1% (active).

As to `Cc1cc(=O)oc2c(C(=O)c3ccccc3)c(OCC(N)=O)ccc12`, the cell killing (% activity) is 6.8%.

Regarding `NC(=O)COC(=O)/C=C/c1ccc2ccccc2n1`, the cell killing (% activity) is 14.6%.

In the case of `O=S(=O)(Nc1ccc(OC(F)(F)F)cc1)c1cccc2nonc12`, the cell killing (% activity) was 7.3%.

Consider `NS(=O)(=O)c1ccc(NC(=S)Nc2ccc(Br)c(Cl)c2)cc1`, for which the cell killing (% activity) is 12%.

Take `Cc1ccc(SCC(=O)c2sc(-c3ccccc3)nc2C)cc1`: the cell killing (% activity) was 8.5%.

Take `CC(C)n1cnc2c(Nc3cccc(Cl)c3)nc(N(CCO)CCCO)nc21`: the cell killing (% activity) was 8.8%.

In the case of `COc1cccc(CNC(=O)CCC2CCCN(C(=O)c3cc(C)[nH]n3)C2)c1` (stereo unspecified), the cell killing (% activity) was 12.1%.

For `CC(=O)c1cc(-c2ccccc2)n(CC(=O)NC2CCCCC2)c1C`, the cell killing (% activity) was 6.9%.

For `COc1ccc(C(=O)/C=C/Nc2ccccn2)cc1`, the cell killing (% activity) was 74.5% [at 5 µM] (active).

As for `CCCCCCCNc1nc(Cl)nc(NCCO)n1`, the cell killing (% activity) is 17.1%.

As for `Cn1c(-c2ccco2)nc2cc3ccccc3cc21`, the cell killing (% activity) is 89.2% [at 5 µM] (active).

On to `COc1cccc(/C=N/Nc2cc(C)nc(-c3ccccc3O)n2)c1O`, for which the cell killing (% activity) was 21.2%.

Consider `CCOc1cc(NC(=O)c2ccccn2)c(OCC)cc1NC(=O)c1ccc(OC)cc1`, for which the cell killing (% activity) is 6.2%.

As for `Cc1ccc2nsnc2c1S(=O)(=O)N1CCCC1C(=O)O` (stereo unspecified), the cell killing (% activity) is 13.9%.

As to `CC12C(=O)N(c3ccccc3)C(=O)C1C(c1ccccc1)N1CCCN12` (stereo unspecified), the cell killing (% activity) is 8.2%.

Consider `O=c1c2ccccc2cnn1Cc1n[nH]c(=S)n1-c1ccccc1F`, for which the cell killing (% activity) was 17.1%.

With `Clc1ccc2nc(-c3ccccc3)nc(C(Cl)Cl)c2c1`, the cell killing (% activity) was 79.2% [at 5 µM] (active).

For `CC(C)c1ccc(NC(=S)NNc2ccc(Cl)c(C(=O)O)c2)cc1`, the cell killing (% activity) was -1.7%.

Turning to `S=c1[nH]nc(/C=C/c2ccccc2)o1`, the cell killing (% activity) is -2.3%.

Regarding `COc1ccc(NC(=O)C2CCC(CNc3c(N4CCCCC4)c(=O)c3=O)CC2)c(OC)c1` (stereo unspecified), the cell killing (% activity) was -39.4%.

For the compound `Fc1ccccc1Cc1ccc(Cl)nn1`, the cell killing (% activity) was 22.4%.

With `Nc1ncc(-c2cc3ccccc3oc2=O)s1`, the cell killing (% activity) is 11.4%.

In the case of `CCOC(=O)CSc1nnc(-c2ccc([N+](=O)[O-])cc2)o1`, the cell killing (% activity) was 7.7%.

On to `CCOC(=O)c1cc(C)nc(S(C)(=O)=O)c1C#N`, for which the cell killing (% activity) is 19.4%.

On to `Cn1nccc1NC(=O)CC(CC(=O)O)c1ccccc1` (stereo unspecified), for which the cell killing (% activity) was 5.7%.

For `O=C1CSC(c2ccccc2)N1c1nc(-c2ccc(Cl)cc2Cl)cs1` (stereo unspecified), the cell killing (% activity) is 27.7%.

As for `O=C(c1ccc(F)cc1)n1cc(C(=S)N2CCOCC2)c2ccccc21`, the cell killing (% activity) is 21%.

For `CCOC(=O)C1=C(c2ccc(OC)cc2)C(=O)c2ccccc2C1=O`, the cell killing (% activity) is 23.5%.

As for `Cc1ccnc(NC(=O)Cn2ccc([N+](=O)[O-])n2)c1`, the cell killing (% activity) was -4.4%.

On to `Cc1nc(-c2ccc(Cl)cc2)sc1C(=O)CBr`, for which the cell killing (% activity) was 11.1%.

As to `O=C(O)c1ccc(N/N=C/c2cn(-c3ccccc3)nc2-c2cccs2)cc1`, the cell killing (% activity) is 79% [at 5 µM] (active).

For `O=[N+]([O-])c1ccc(N2CCN(S(=O)(=O)c3ccccc3)CC2)cc1N1CCc2ccccc2C1`, the cell killing (% activity) is 8.9%.

`Cc1[nH]n(-c2ccccc2)c(=O)c1/C=N/NC(=O)c1ccoc1C`: the cell killing (% activity) was 29.6%.

Take `O=C(COC(=O)Cc1ccc(Br)cc1)Nc1c(F)c(F)c(F)c(F)c1F`: the cell killing (% activity) is 17%.

As to `Cc1ccc(C(=O)N/C(=C\c2ccco2)C(=O)NC2CCS(=O)(=O)C2)cc1` (stereo unspecified), the cell killing (% activity) was 9.8%.

For the compound `Cc1cc(C)c2c(NC(=O)C3CC3)nn(C)c2n1`, the cell killing (% activity) is 0.3%.

In the case of `Cc1ccc(-c2cc(C(=O)N/N=C/C=C/c3ccco3)c3ccccc3n2)cc1C`, the cell killing (% activity) is 55.7% [at 5 µM] (active).

As to `S=c1[nH]nc(-c2ccco2)n1/N=C/c1ccccc1`, the cell killing (% activity) was 8%.

As to `COCCn1c(C)cc(C2=NNC(=Nc3ccc(F)cc3)SC2)c1C`, the cell killing (% activity) is 12.3%.

Turning to `Cc1cc(C2=NNC(=Nc3ccc(S(=O)(=O)N4CCOCC4)cc3)SC2)c(C)n1CC1CCCO1` (stereo unspecified), the cell killing (% activity) was 8.5%.

Consider `CCn1cc(CN2CCCC(CNS(=O)(=O)Cc3ccccc3)C2)cn1` (stereo unspecified), for which the cell killing (% activity) was 14.8%.

The values above are taken from PubChem BioAssay AID1443 (Sanford-Burnham Center for Chemical Genomics, 2008).
